Data on 9 compounds can be found in PubChem BioAssay.

Activity calls are given as the source filed them. Unless noted, how the calls were made is not given here.

A short description of test [1]: A549 cell viability effects, profiling panel, calcein-AM fluorescence, 48 h, basal (AID 1162). Further: test concentration not given here. The settings on record: higher = more signal.
Test [2] can be described thus: adipocyte viability effects, profiling panel, cell-based, 3T3-L1 adipocytes, calcein-AM fluorescence, 48 h, basal (AID 1163). Further: test concentration not given here. The settings on record: 3T3-L1 adipocytes viability, higher = more signal.
The nature of test [3]: HepG2 cell viability effects, profiling panel, calcein-AM fluorescence, 48 h, basal (AID 1164). Further: test concentration not given here. The settings on record: higher = more signal.
Test [4] can be described thus: MM1S cell viability effects, profiling panel, calcein-AM fluorescence, 48 h, basal (AID 1165).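 Further: viability of MM1S multiple myeloma cells under basal unstimulated conditions; test concentration not given here.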 The settings on record: higher = more signal.
A short description of test [5]: basal RPMI8226 viability, no added stimulus, profiling panel, cell-based, calcein-AM fluorescence, 48 h, PK04 Diversity Set (AID 1166).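 Further: cells grown under basal conditions without added stimulus; test concentration not given here.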 The settings on record: RPMI8226 myeloma viability, higher = more signal.
The nature of test [6]: basal HepG2 mitochondrial membrane potential changes, profiling panel, cell-based, JC-1 fluorescence, 24 h, 100 nL compound (AID 1167). Further: test concentration not given here. The settings on record: higher = more signal.
Test [7] in a line: basal 3T3-L1 adipocyte mitochondrial potential changes, profiling panel, cell-based, JC-1 fluorescence, 3T3-L1 adipocytes, 24 h, 100 nL compound (AID 1168). Further: test concentration not given here. The settings on record: JC-1 mitochondrial fluorescence, higher = more signal, called active from +8 up or from −8 down.
Test [8] in a line: basal RPMI8226 mitochondrial membrane potential changes, profiling panel, cell-based, JC-1 fluorescence, 24 h, 100 nL compound (AID 1169). Further: test concentration not given here. The settings on record: RPMI8226 myeloma, JC-1 mitochondrial potential fluorescence, higher = more signal.
A short description of test [9]: basal MM1S mitochondrial membrane potential changes, profiling panel, cell-based, JC-1 fluorescence, 24 h, 100 nL compound (AID 1170). Further: test concentration not given here. The settings on record: higher = more signal.
Test [10] is described as follows: A549 lung cancer cell viability effects, profiling panel, resazurin fluorescence, 24 h, PK04 Diversity Set (AID 1171). Further: test concentration not given here. The settings on record: higher = more signal, called active from +8 up or from −8 down.
Test [11] is described as follows: HepG2 liver cancer cell viability effects, profiling panel, resazurin fluorescence, 24 h, PK04 Diversity Set (AID 1172). Further: test concentration not given here. The settings on record: higher = more signal. Background: The colour change of resazurin is a common sign of viable cells or microbes.
Test [12] can be described thus: basal S. cerevisiae growth modulation, no modifier, primary screen, OD600, strain BY4716, 24 h, basal condition (AID 1173). The settings on record: OD600, 24 h, higher = more signal, called active from +8 up or from −8 down.
A short description of test [13]: MM1S myeloma cell viability, profiling panel, resazurin fluorescence, basal, 24 h, PK04 Diversity Set (AID 1174).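 Further: MM1S multiple myeloma cell line; test concentration not given here.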 The settings on record: higher = more signal, called active from +8 up or from −8 down.
The target of test [14] is Dihydroorotate dehydrogenase (quinone), mitochondrial (Plasmodium falciparum (isolate 3D7)) (UniProt Q08210). Nature of the test: PfDHODH enzyme inhibitors, primary screen, biochemical, C-terminal His tag, absorbance 600 nm (AID 1175).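 Further: recombinant parasite enzyme with a five histidine tag at its C terminus; test concentration not given here.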 The settings on record: DCIP absorbance 600 nm, higher = more signal, called active from +8 up or from −8 down.
Test [15] in a line: P. aeruginosa biofilm formation inhibitors, primary screen, strain PAO1, LB-PBS medium, absorbance 600 nm (AID 1176). Further: test concentration not given here. The settings on record: P. aeruginosa PAO1 growth/biofilm, A600, 12 h; higher = more signal.
Test [16] can be described thus: S. cerevisiae RM11-1a growth modifiers, primary screen, strain RM11-1a, OD600, basal, 24 h (AID 1177).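 Further: cultures grown under basal conditions with no added stressor; test concentration not given here.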 The settings on record: OD600, 24 h, higher = more signal, called active from +8 up or from −8 down.
Test [17] in a line: E. coli acrAB mutant growth effects, primary screen, E. coli filamentation inducers, strain DRC39, OD650, 24 h (AID 1178).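 Further: growth measured as culture turbidity by optical density at 650 nm; test concentration not given here.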 The settings on record: higher = more signal, called active from +8 up or from −8 down.
Test [18] can be described thus: E. coli acrAB mutant growth effects, primary screen, E. coli filamentation inducers, strain DRC39, OD650, 48 h (AID 1179).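 Further: screen aims at cell division blockers that make cells filament.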 The settings on record: E. coli DRC39 delta-acrAB growth, higher = more signal, called active from +8 up or from −8 down.
Test [19] in a line: RPMI8226 myeloma cell viability, profiling panel, resazurin fluorescence, basal, 24 h, PK04 Diversity Set (AID 1180).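 Further: RPMI8826 multiple myeloma cell line at 5000 cells per well; test concentration not given here.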 The settings on record: higher = more signal.
For test [20], the target named is E3 ubiquitin-protein ligase XIAP (Homo sapiens) (UniProt P98170). As to the kind of experiment: XIAP binders, primary screen, biophysical, small-molecule microarray, fluorescence 635 nm (AID 1181).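 Further: score merges 667 nm emission and signal to noise over triplicate slides.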 The settings on record: small-molecule microarray binding, higher = more signal.
Sequence of E3 ubiquitin-protein ligase XIAP (Homo sapiens) (P98170 whole entry, looked up): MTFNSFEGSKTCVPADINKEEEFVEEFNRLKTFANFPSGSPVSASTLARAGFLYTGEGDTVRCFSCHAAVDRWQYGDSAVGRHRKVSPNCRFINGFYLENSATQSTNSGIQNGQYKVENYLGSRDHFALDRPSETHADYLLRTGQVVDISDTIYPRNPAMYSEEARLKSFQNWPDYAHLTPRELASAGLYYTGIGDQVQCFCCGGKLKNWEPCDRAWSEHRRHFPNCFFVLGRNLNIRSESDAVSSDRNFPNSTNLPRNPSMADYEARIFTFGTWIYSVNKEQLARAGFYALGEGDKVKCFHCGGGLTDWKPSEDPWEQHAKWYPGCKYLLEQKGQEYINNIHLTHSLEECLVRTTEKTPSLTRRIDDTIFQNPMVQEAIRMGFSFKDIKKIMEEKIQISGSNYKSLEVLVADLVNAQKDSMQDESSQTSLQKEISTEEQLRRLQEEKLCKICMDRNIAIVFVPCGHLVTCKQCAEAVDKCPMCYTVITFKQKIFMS

Sequence of Dihydroorotate dehydrogenase (quinone), mitochondrial (Plasmodium falciparum (isolate 3D7)) (Q08210 whole entry, looked up): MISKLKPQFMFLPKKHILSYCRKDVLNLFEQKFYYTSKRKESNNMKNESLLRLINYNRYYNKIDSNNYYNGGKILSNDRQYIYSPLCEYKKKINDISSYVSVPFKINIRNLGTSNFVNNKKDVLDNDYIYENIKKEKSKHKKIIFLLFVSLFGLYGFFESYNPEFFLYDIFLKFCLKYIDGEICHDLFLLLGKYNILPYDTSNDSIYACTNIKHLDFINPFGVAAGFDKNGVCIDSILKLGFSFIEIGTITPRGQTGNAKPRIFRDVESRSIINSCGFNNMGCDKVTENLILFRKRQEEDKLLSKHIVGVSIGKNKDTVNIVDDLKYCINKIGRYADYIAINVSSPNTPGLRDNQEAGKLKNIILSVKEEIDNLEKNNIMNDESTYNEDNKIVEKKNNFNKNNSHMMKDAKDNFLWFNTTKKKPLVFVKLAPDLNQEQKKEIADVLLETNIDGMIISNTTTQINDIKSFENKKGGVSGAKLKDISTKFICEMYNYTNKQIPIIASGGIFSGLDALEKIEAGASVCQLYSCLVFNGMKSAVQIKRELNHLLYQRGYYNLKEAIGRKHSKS

For the compound `COc1ccc(CCNC(=O)[C@@H]2c3ccccc3C(=O)N(Cc3ccccc3Cl)[C@H]2c2ccc(CO)cc2)cc1`, the z-score was 1.37 in test [1]; 0.789 in test [2]; 0.332 in test [3]; -0.897 in test [4]; -0.474 in test [5]; 1.64 in test [6]. Also, the z-score is 0.716 (inactive) in test [7]; -0.0929 in test [8]; 1.42 in test [9]; 1.22 (inactive) in test [10]; 0.891 in test [11]; -0.541 (inactive) in test [12]. Besides, the z-score was 0.258 (inactive) in [13]; 0.416 (inactive) in test [15]; 0.394 (inactive) in test [16]; -0.258 (inactive) in test [17]; -0.457 (inactive) in test [18]; 0.883 in test [19]. Moreover, the figures for the composite z-score in test [14] and in test [20] were 0.0856 (inactive) and -0.102, respectively.

On to `CC(C)C(O)C1C=CC2C(=O)NC(=O)C2N1Nc1ccc(Cl)cc1Cl` (stereo not given), for which the z-score in [1] was -1.06; in test [2], -0.699; in [3], -0.401; in test [4], -0.687; in test [5] it was -0.644; in [6] it was -2.25. Further, the z-score in [7] was -1.12 (inactive); in [8], -0.161; in test [9], -0.143; in test [10], -0.883 (inactive); in [11] it was -1.29; in test [12], -9.69 (active). Moreover, the z-score was -1.59 (inactive) in [13]; 0.751 (inactive) in test [15]; 1.05 (inactive) in [16]; -0.456 (inactive) in test [17]; -0.527 (inactive) in test [18]; -1.93 in test [19]. The composite z-score is 0.0813 (inactive) in test [14] and -0.02 in test [20].

Consider `NCCCCCCNC(=O)[C@@H]1C[C@@H]2C(=O)NCC(=O)N2[C@@H]1c1ccc(O)cc1`, for which the z-score is -1.17 in test [1]; 0.544 in [2]; -1.07 in test [3]; 0.307 in test [4]; 0.0172 in test [5]; -0.479 in test [6]. Further, the z-score is 0.172 (inactive) in test [7]; -0.796 in [8]; -0.365 in [9]; -0.368 (inactive) in test [10]; -0.45 in test [11]; 0.333 (inactive) in test [12]. Moreover, the z-score in test [13] is 1.02 (inactive); in test [15] it was 0.696 (inactive); in test [16], 0.681 (inactive); in test [17], -0.0366 (inactive); in test [18], -0.697 (inactive); in [19] it was 0.08. In addition, the composite z-score was 0.99 (inactive) in [14] and 0.0761 in [20].

In the case of `C=CCNC(=O)[C@@H]1[C@H]2C(=O)O[C@H](c3ccccc3)[C@H](c3ccccc3)N2[C@H](c2ccccc2OCCO)[C@@]12C(=O)N(C(=O)OCCOC)c1ccccc12`, the z-score in test [1] is -0.798; in test [2], 0.955; in test [3], -1.69; in test [4] it was -2.24; in test [5], -3.37; in test [6], -0.186. Besides, the z-score in [7] is 0.149 (inactive); in test [8], -0.813; in test [9], -0.287; in [10], -2.03 (inactive); in test [11], -1.59; in test [12] it was 1.86 (inactive). Besides, the z-score in test [13] is -1.12 (inactive); in test [15] it was 2.26 (inactive); in test [16] it was 3.27 (inactive); in [17], 0.0191 (inactive); in [18], -0.476 (inactive); in [19] it was -1.65. Also, the composite z-score in [14] is 0.693 (inactive); in test [20], -0.0559.

As for `NC(=O)NCC#Cc1ccc2c(c1)[C@]1(C(=O)N2)[C@H](c2ccc(O)cc2)N2[C@H](c3ccccc3)[C@H](c3ccccc3)OC(=O)[C@H]2[C@@H]1C(=O)O`, the z-score in test [1] is 0.517; in test [2], 0.145; in test [3], 0.829; in test [4] it was 0.343; in test [5] it was -1.12; in test [6], -1.2. In addition, the z-score in test [7] was -1.47 (inactive); in test [8], 0.183; in test [9], -0.713; in test [10], -0.397 (inactive); in test [11], 0.587; in test [12] it was 0.453 (inactive). In addition, the z-score in [13] was 0.277 (inactive); in test [15] it was 0.237 (inactive); in [16], 0.726 (inactive); in test [17], -0.338 (inactive); in test [18], -0.176 (inactive); in [19] it was 0.772. The composite z-score is -0.268 (inactive) in [14] and 0.0975 in test [20].

Regarding `CN1C(=O)C2C=CC(C(O)C3CC=CCC3)N(N(c3ccccc3)c3ccccc3)C2C1=O` (stereo not given), the z-score was -0.0631 in test [1]; -1.9 in [2]; 0.125 in [3]; 0.535 in test [4]; -0.785 in [5]; -0.77 in test [6]. For the same compound, the z-score in test [7] was -0.339 (inactive); in [8], -0.23; in [9], -0.711; in [10], -0.501 (inactive); in test [11] it was 0.129; in [12], 1.16 (inactive). The z-score in test [13] is -1.17 (inactive); in [15], 0.599 (inactive); in [16], 0.595 (inactive); in test [17] it was -0.486 (inactive); in [18], 0.364 (inactive); in test [19], -1.06. Further, the values for the composite z-score in test [14] and in test [20] were -0.0647 (inactive) and -0.269, respectively.

Turning to `CCOC(=O)C[C@H]1[C@H](OC(=O)c2ccc(C(=O)c3ccccc3)cc2)[C@@H](NC(=O)c2ccc3ccccc3n2)c2cc(OCCCO)ccc2N1C(=O)c1ccccc1`, the z-score in test [1] was -0.851; in test [2], 0.824; in test [3], 0.376; in test [4], -0.67; in [5], -0.705; in test [6] it was 1.11. The z-score in test [7] was -0.966 (inactive); in test [8] it was 0.484; in [9] it was -0.318; in test [10], 0.154 (inactive); in [11], -0.0237; in test [12], 0.854 (inactive). Further, the z-score in test [13] was -0.266 (inactive); in [15], 0.0186 (inactive); in test [16], -0.0492 (inactive); in test [17], -0.28 (inactive); in test [18] it was -0.211 (inactive); in test [19], -0.999. Besides, the composite z-score in test [14] was -0.203 (inactive); in test [20] it was -0.0326.

As for `C=CC(=C)[C@H]1Oc2ccccc2S(=O)(=O)N2CCC[C@@H]12`, the z-score in [1] was 0.159; in test [2], 0.0997; in [3], -1.23; in [4], -0.391; in test [5], -1.64; in test [6] it was -0.708. Moreover, the z-score in [7] was -0.0333 (inactive); in [8] it was -0.295; in test [9] it was 0.941; in test [10], 0.0255 (inactive); in test [11], -0.702; in [12] it was -3 (inactive). In addition, the z-score in [13] was -0.205 (inactive); in test [15], -0.389 (inactive); in test [16], -0.377 (inactive); in test [17], -0.553 (inactive); in [18], -0.84 (inactive); in [19] it was -0.973. The composite z-score in test [14] is 0.742 (inactive); in test [20] it was -0.02.

On to `NC(=O)[C@@H]1[C@H]2C(=O)O[C@H](c3ccccc3)[C@H](c3ccccc3)N2[C@H](c2ccc(O)cc2)[C@@]12C(=O)Nc1ccccc12`, for which the z-score in test [1] was -0.343; in [2] it was 0.956; in test [3], -0.19; in test [4] it was -0.647; in test [5] it was -0.07; in [6], -0.376. Besides, the z-score in test [7] was -0.0789 (inactive); in test [8], -0.902; in test [9], -0.079; in test [10], -0.0543 (inactive); in test [11], 0.363; in [12], -1.39 (inactive). For the same compound, the z-score in test [13] is 0.307 (inactive); in test [15], 0.449 (inactive); in [16], -0.665 (inactive); in test [17] it was 0.385 (inactive); in [18] it was -0.766 (inactive); in test [19], -0.224. Besides, the composite z-score in test [14] was -0.565 (inactive); in [20], 0.0073.
